# G9a block = blocks human histone lysine methyltransferase G9a; Potency, µM (titrated, usually from 102 µM), for inactives: at the highest dose activity, negative = inhibition, most hits filed as inhibitors; G9a H3K9 monomethylation, AlphaScreen, 2 h; hit rate 8.8% among 350,000; AID 504332; also: potency is read from the fitted curve at half-maximal effect; % is scaled to controls: 0 for no effect and ±100 for the full control effect; nearly all actives have a fitted effect of over 75% in size
# Target sequence (Q96KQ7 913-1193 limits assumed): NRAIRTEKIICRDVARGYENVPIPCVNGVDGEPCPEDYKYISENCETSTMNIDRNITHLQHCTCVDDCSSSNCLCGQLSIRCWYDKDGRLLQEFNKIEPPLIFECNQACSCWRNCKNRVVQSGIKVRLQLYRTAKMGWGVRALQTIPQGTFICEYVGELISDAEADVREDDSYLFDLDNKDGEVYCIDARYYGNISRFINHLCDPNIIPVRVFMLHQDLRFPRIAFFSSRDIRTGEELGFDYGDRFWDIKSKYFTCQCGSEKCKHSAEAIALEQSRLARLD
#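 AlphaScreen detection with an anti-monomethyl H3K9 antibody quantified product after a 2 h room-temperature reaction containing 500 nM biotinylated H3K9 peptide, 20 µM SAM and 20 nM enzyme, which had been preincubated 15 min with compound.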
# BAZ2B block = blocks human BAZ2B. Q9UIF8. AlphaScreen BAZ2B-H3K14Ac peptide displacement. Potency, µM (titrated, usually from 114 µM), without a hit: at the highest dose activity change, negative = inhibition, hits mostly inhibitors. hit rate 4.4% among 360,000; also: potency is read from the fitted curve at half-maximal effect; % is scaled to controls: 0 for no effect and ±100 for the full control effect; nearly all actives have a fitted effect of over 60% in size
#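 In this displacement format the biotinylated H3(5-23) peptide acetylated at Lys14 serves as ligand at 50 nM, with BAZ2B at 50 nM in PBS pH 7.4 containing 0.01% Tween-20. Donor and acceptor beads are 10 ug/mL final.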
# PI5P4Ka inh = blocks human PI5P4K alpha kinase activity; P48426; PI5P4Kalpha enzyme, ADP-Glo luminescence, 60 min; active compounds read low; max response, %; hit rate 1.2% among 330,000; AID 652105; active = max response of -50% or lower; inconclusive = between -30% and -50%; inactive = -30% or higher; also: value at the top dose of about 77 µM; % is scaled to controls: 0 for no effect and ±100 for the full control effect
# Target sequence (P48426 whole entry, looked up): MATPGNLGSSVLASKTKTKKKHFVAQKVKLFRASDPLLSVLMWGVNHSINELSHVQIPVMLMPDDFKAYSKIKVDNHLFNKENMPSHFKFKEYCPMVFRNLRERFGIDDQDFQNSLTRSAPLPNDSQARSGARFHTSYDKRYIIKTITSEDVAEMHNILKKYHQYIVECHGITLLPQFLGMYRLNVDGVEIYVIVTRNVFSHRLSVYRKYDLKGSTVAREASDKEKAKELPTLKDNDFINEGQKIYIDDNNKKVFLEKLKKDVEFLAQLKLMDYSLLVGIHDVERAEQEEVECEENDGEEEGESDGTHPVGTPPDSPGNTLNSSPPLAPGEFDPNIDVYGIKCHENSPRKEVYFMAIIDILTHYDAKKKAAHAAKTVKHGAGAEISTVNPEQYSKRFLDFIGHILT
#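 Quantitative HTS of the MLSMR library against PI5P4Kalpha with substrate. ATP added last at 5 microM final; room temperature, 60 minutes. Remaining ATP depleted, ADP converted and read as luminescence.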
# PLK1 PBD inh = blocks phosphopeptide binding to human PLK1 polo-box domain. P53350. Plk1 PBD binding of FITC phosphopeptide, fluorescence polarization. Potency, µM, inactives show max response, negative = inhibition, actives largely listed as inhibitors. hit rate 2.8% among 360,000. AID 720504; also: potency is read from the fitted curve at half-maximal effect; series mostly up to about 57 µM; % is scaled to controls: 0 for no effect and ±100 for the full control effect; nearly all actives have a fitted effect of over 65% in size
# HP1b binding inh = blocks HP1-beta chromodomain binding to methylated histone tails. AID 540317. AlphaScreen HP1-beta / biotin-H3K9me3 peptide binding. P83916. Potency, µM (titrated, usually from 114 µM), inactives show top-dose activity change, negative = inhibition, hits mostly inhibitors. hit rate 0.56% among 390,000; also: potency is read from the fitted curve at half-maximal effect; nearly all actives have a fitted effect of over 70% in size
#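 AlphaScreen: HP1-beta (50 nM) preformed 30 min with biotin-H3(1-18)K9me3 peptide (50 nM) in PBS pH 7.4, 0.01% Tween-20. Compound added for 30 min at RT, then streptavidin donor/nickel chelate acceptor beads (10 ug/mL) for 30 min.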
# JMJD2A Tudor = JMJD2A Tudor domain (human) inhibition; O75164; AlphaScreen JMJD2A-Tudor / H3K4me3 peptide binding; Potency, µM (doses to about 114 µM), inactives show top-dose activity change, negative = inhibition, hits mostly inhibitors; hit rate 4.4% among 390,000; AID 504339; also: potency is read from the fitted curve at half-maximal effect; % is scaled to controls: 0 for no effect and ±100 for the full control effect; nearly all actives have a fitted effect of over 50% in size
# * hit, by the source's call; ? = inconclusive; . = no result shown; ! = repeats disagree; [ ] = remark or other dose. The list is not random: actives were taken first. Their share in the collection is about 12%. Unless noted, calls follow the shape of the dose curve; as a rule, active = well fitted curve in the direction sought with a large enough effect; inconclusive = small, poorly fitted or top-dose-only effect, or another doubt; inactive = no such curve, though single readings can be large; an effect the other way counts as inactive or inconclusive.
SMILES,G9a block,BAZ2B block,PI5P4Ka inh,PLK1 PBD inh,HP1b binding inh,JMJD2A Tudor
CCN(CC)S(=O)(=O)c1ccc2[nH]c(=O)c3ccccc3c2c1,-5%,-14%,-2,7%,23%,-12%
Cn1cccc1Cc1nnc(SCC(=O)Nc2cccc(F)c2)n1CCc1ccccc1,45µM*,50µM*,4,-6%,-11%,-32%
Cc1ccc(C)c(N2CCN(C(=O)c3cnc4c(-c5ccccc5)c(C)nn4c3C)CC2)c1,5%[59 µM],-16%,.,.,41%,-3%
CCCCn1c(=NC(=O)c2cccnc2)c(C(=O)OCC)cc2c(=O)n3ccccc3nc21,0%[12.7 µM],1%,3,?,-12%,-16%[57.1 µM]
C=CCc1ccc(OCCOCCNCCCC)c(OC)c1,?,50µM*,-1,-6%,?,4µM*
COc1ccccc1OCC(=O)Nc1cc(S(=O)(=O)N2CCCCC2)ccc1N1CCCCC1,8.9µM*,79µM*,-9,-5%,-3%,?
COc1ccc(Cl)cc1CC1(C)C(=O)Nc2ccc(S(=O)(=O)NC3CCCCC3)cc21 (stereo not drawn),.,.,-4,2%,.,.
CCC(=O)Nc1ccc(S(=O)(=O)Nc2nccs2)cc1,.,?,-3,-9%,48%,-8%
CCOC(=O)c1c(C)oc2c1c(C=NCCC(=O)O)c(O)c1ccccc12,50µM*,?,-1,-27%,24%,-24%
Nc1c(C(=O)Nc2ccc(F)cc2)sc(=S)n1-c1ccccc1F,7.9µM*,-12%,-20,4.7µM*,-22%,-19%
COc1ccc(CCNC(=S)NCCc2c[nH]c3ccccc23)cc1,45µM*,35µM*,0,-9%,-14%,?
COc1ccc(C)c2sc(N(CCCN(C)C)C(=O)c3ccc4c(c3)OCCO4)nc12,1%[0.501 µM],-8%,-3,-2%,-5%,-31%
C#CCOCCOCCOCCNc1nc(N2CCN(C(=O)CCCCCCCCCCNC(=O)[C@H](CCCCN)n3cc(C)nn3)CC2)nc(N2CCN(C(=O)CCCCCCCCCCNC(=O)[C@H](CCCN=C(N)N)n3cc(C[C@@H](C)CC)nn3)CC2)n1,-7%[2.33 µM],?,-51*,10%,?,56µM*
CCN(CC)CCCN1C(=O)C(O)=C(C(=O)c2ccc(C)o2)C1c1cccs1 (stereo not drawn),-39%[12.7 µM],-1%,.,.,.,.
COc1cc(NC(=O)c2cnc(N)o2)cc(C(=O)Nc2cccc(C(F)(F)F)c2)c1,-42%[59 µM],?,-4,-4%,8%,-36%
O=C1Nc2ccccc2/C1=N\N=C\c1ccc(O)c(O)c1,.,40µM*,-56*,-16%,32µM*,?
Cc1csc(SCC(=O)Nc2c(C)n(C)n(-c3ccccc3)c2=O)n1,-8%[59 µM],-3%,-2,-3%,34%,5%[57.1 µM]
COc1cccc(-c2nn(-c3ccccc3)cc2CN(C)Cc2ccon2)c1,42%,9%,6,0%,101%,6%
COc1ccccc1-c1n[nH]c(=S)n1N,13µM*,?,-2,0%,16%,?
O=C(O)c1ccc2c(c1)C(=O)N([C@H](Cc1ccccc1)C(=O)O)C2=O,4%[12.7 µM],79µM*,.,.,.,-28%
COc1ccc(C(C(=O)Nc2ccc(F)cc2)N2CCN(c3cccc(C(F)(F)F)n3)CC2)cc1 (stereo not drawn),.,.,4,-13%,.,.
Cc1ccc(S(=O)(=O)c2nc(S(=O)(=O)c3ccc(C)cc3)c(N3CCN(CCO)CC3)s2)cc1,?,?,5,-5%,3%,-35%
CC[N+](C)(CC)CC(O)COCC1COc2ccccc2O1 (stereo not drawn),6.3µM*,5%,-3,-19%,0%,-23%
Fc1ccc(Br)cc1C1C=C(c2cccnc2)Nc2ncnn21 (stereo not drawn),45µM*,-7%,-1,-17%,43%,?
CCCCNC(=S)Nc1ccc2nc(N3CCN(CC)CC3)cc(C)c2c1,?,?,0,-24%,12%,?
SMILES,G9a block,BAZ2B block,PI5P4Ka inh,PLK1 PBD inh,HP1b binding inh,JMJD2A Tudor
COc1cc(-c2cccc([C@H]3[C@@H]4C=CC[C@@H](C)[C@@H]4C(=O)N3Cc3ccccc3)c2)cc(OC)c1OC,0%[59 µM],.,1,-6%,26%,-21%
CC(NC(=O)c1ccccc1)c1nc2ccccc2n1Cc1ccccc1F (stereo not drawn),50µM*,-35%[57.1 µM],.,.,.,.
CCOC(=O)c1scc(-c2ccc(C)cc2)c1S(=O)(=O)Nc1ccc(OC)c(Cl)c1,?,-19%,.,.,-6%,-22%
Cc1ccc(S(=O)(=O)n2nc(C)c(S(=O)(=O)N3CCCCCC3)c2C)cc1C,0%[59 µM],-3%,.,.,-1%[57 µM],-28%
N#Cc1ccc(S(=O)(=O)N2CCN(S(=O)(=O)c3ccc4c(c3)OCCO4)CC2)cc1,.,.,.,.,.,-2%
S=c1[nH]nc2nnc3ccccc3n12,3.2µM*,?,?,-12%,-5%,-19%
O=C(Nc1sc2c(c1C(=O)O)CCC2)c1cccc(Cl)c1,-12%[2.33 µM],-20%,?,?,25%,?
CCN1CCN(C(c2ccc(C(F)(F)F)cc2)c2ccc3cccnc3c2O)CC1 (stereo not drawn),2.5µM*,28µM*,-29,3.8µM*,?,50µM*
CCOc1ccc(N(C(C)C(=O)NC2CCCCCC2)S(C)(=O)=O)cc1 (stereo not drawn),14µM*,-2%,-1,?,-3%,-6%
COc1cc2nc(N3CCN(c4cc(C)ccc4C)CC3)nc(N)c2cc1OC,50µM*,50µM*,?,1%,-15%,?
NC(=O)C(CC(=O)O)NC(=O)[C@@H]1CCCNc2c(I)cc([N+](=O)[O-])cc2C(=O)N[C@@H](CO)C(=O)N[C@@H](Cc2ccc(O)cc2)C(=O)N1 (stereo partly drawn),50µM*,-26%,0,-3%,14%,?
c1ccc(OCCNc2nc(NCC3CC3)nc3ccsc23)cc1,.,.,-17,7%,.,.
CSc1nnc(C)c(/C=C/NOCc2ccc(Cl)cc2)n1,13µM*,?,10,-6%,-18%,?
C#C[C@@]1(O)CC[C@@H]2[C@@H]3CCC4=C(CCC(=O)C4)[C@H]3CC[C@]21C,19%[21.5 µM],.,.,.,.,.
CCN(CC(=O)Nc1cccc(S(=O)(=O)N(C)c2ccccc2)c1)Cc1ccccc1,9%[12.7 µM],32%,5,-8%,29%,-12%
COc1ccc(-n2c(SCC(=O)NCc3ccccc3)nc3c([nH]c4ccccc43)c2=O)cc1,2%[59 µM],-2%,.,.,18%[57 µM],-10%
CC(=O)c1ccc(NC(=O)CSc2ccc(-c3ccco3)nn2)cc1,?,-20%,-9,-16%,27%,-12%

# Screens deposited in PubChem by National Center for Advancing Translational Sciences (NCATS).
